Assay results: PubChem BioAssay (NCATS)
Inconclusive results are not listed. Active and inactive are the calls of the source. Calls come from the whole dose curve; as a rule, active = well fitted curve in the direction sought with a large enough effect; inconclusive = small, poorly fitted or top-dose-only effect, or another doubt; inactive = no such curve, though single readings can be large; an effect the other way counts as inactive or inconclusive. Where a SMILES comes first, the peptide text is derived from it. The star is where a group is joined. PhAc = O=C(Cc1ccccc1)*

What was measured:
CRL-7250 = normal cell line; assay: Cytotoxic Profiling of Annotated Libraries Using Quantitative High-Throughput Screening (AID 1296008); conditions: Five cell lines viability, CellTiter-Glo ATP luminescence, 48-72 h; max response: hits give low values; note: nearly all actives have a fitted effect of over 60% in size; for max response: % is set by controls: 0 for no effect and ±100 for the full control effect
How it was run: (§1)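 Cells exposed to compounds for 48 or 72 hr at 37 degrees Celsius. Viability read as ATP-coupled luminescence with CellTiter-Glo after 10 min at room temperature.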

HEK293 = assay: as above; conditions: Five cell lines viability, CellTiter-Glo ATP luminescence, 48-72 h; max response: hits give low values
How it was run: as §1

HaCat [1] = assay: as above; conditions: Five cell lines viability, CellTiter-Glo ATP luminescence, 48-72 h; max response: hits give low values
How it was run: as §1

KB-3-1 = assay: as above; conditions: Five cell lines viability, CellTiter-Glo ATP luminescence, 48-72 h; max response: hits give low values
How it was run: as §1

NIH3T3 = assay: as above; conditions: Five cell lines viability, CellTiter-Glo ATP luminescence, 48-72 h; max response: hits give low values
How it was run: as §1

HACAT [2] = assay: qHTS assay to identify novel small-molecules to repurpose for Merkel cell carcinoma treatment (AID 1296009); conditions: MCC and control cell lines, CellTiter-Glo viability, 72 h; at 44.8 µM (top of the series) unless noted; note: nearly all actives have a fitted effect of over 60% in size
How it was run: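 CellTiter-Glo luminescence after 72 hr compound exposure at 37 degree celsius gave cell viability. Libraries NPC and MIPE were run as 8- and 11-point dose responses; RLUs normalized to DMSO (negative) and no-cell (cytotoxicity) controls.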

C33A = assay: Primary qHTS to identify gynecologic anti-cancer compounds using libraries of approved drugs and bioactive compounds (AID 1345084); conditions: Gynecologic cancer cell panel viability, ATPlite luminescence, 48 h; series mostly up to 57.5 µM; note: % is set by controls: 0 for no effect and ±100 for the full control effect; nearly all actives have a fitted effect of over 55% in size
How it was run: (§2)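 Cells, 1,000 per well, plated 16 h, then exposed 48 h at 37 C to compounds. Viability by ATPlite luminescence after 15 min at room temperature.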

CAOV3 = assay: as above; conditions: Gynecologic cancer cell panel viability, ATPlite luminescence, 48 h; series mostly up to 57.5 µM
How it was run: as §2

CASKI = assay: as above; conditions: Gynecologic cancer cell panel viability, ATPlite luminescence, 48 h; series mostly up to 57.5 µM
How it was run: as §2

Es-2 = assay: as above; conditions: Gynecologic cancer cell panel viability, ATPlite luminescence, 48 h; series mostly up to 57.5 µM
How it was run: as §2

HeLa = assay: as above; conditions: Gynecologic cancer cell panel viability, ATPlite luminescence, 48 h; series mostly up to 57.5 µM
How it was run: as §2

Hek293T = assay: as above; conditions: Gynecologic cancer cell panel viability, ATPlite luminescence, 48 h, control line for the selectivity index; series mostly up to 57.5 µM
How it was run: as §2

JEG-3 = assay: as above; conditions: Gynecologic cancer cell panel viability, ATPlite luminescence, 48 h; series mostly up to 57.5 µM
How it was run: as §2

OV90 = assay: as above; conditions: Gynecologic cancer cell panel viability, ATPlite luminescence, 48 h; series mostly up to 57.5 µM
How it was run: as §2

OC[C@H]1O[C@@H](O[C@H]2[C@H](O)[C@@H](CO)O[C@@H](OCc3ccccc3)[C@@H]2O[C@@H]2OC[C@](O)(CO)[C@H]2O)[C@H](O)[C@@H](O)[C@@H]1O
inactive: max response (CRL-7250) -8.44% | max response (HEK293) -1.87% | outcome (HaCat [1]) | max response (KB-3-1) 7.58% | max response (NIH3T3) 1.27% | outcome (HACAT [2]) inactive [at 17.4 µM] | Potency (C33A) | Potency (CAOV3) | outcome (CASKI) | Potency (Es-2) | Potency (HeLa) | Potency (Hek293T) | Potency (JEG-3) | Potency (OV90)

Cc1c(NC(=O)N2CCOCC2)ccc2c1c1ccccc1n2C(C)C
inactive: outcome (CRL-7250) | max response (HEK293) -7.57% | outcome (HaCat [1]) | max response (KB-3-1) 3.33% | max response (NIH3T3) -1.53% | outcome (HACAT [2]) | Potency (C33A) | Potency (CAOV3) | outcome (CASKI) | Potency (Es-2) | Potency (HeLa) | Potency (Hek293T) | Potency (JEG-3) | Potency (OV90)

C=C1C2(C)CC3C4(C)OC(C5OC56C4=CC(=O)OC6(C)C)C3(C)C13C(=O)OC(C)C3(O)C2=O (centres undefined)
inactive: max response (CRL-7250) -6.5% | max response (HEK293) -4.51% | outcome (HaCat [1]) | max response (KB-3-1) 7.16% | max response (NIH3T3) 2.35% | outcome (HACAT [2]) inactive [at 17.4 µM] | Potency (C33A) | Potency (CAOV3) | outcome (CASKI) | Potency (Es-2) | Potency (HeLa) | Potency (Hek293T) | Potency (JEG-3) | Potency (OV90)

OCC1=C[C@@H](O)[C@@H]2C=CO[C@@H](O[C@@H]3O[C@H](CO)[C@@H](O)[C@H](O)[C@H]3O)[C@H]12
inactive: max response (CRL-7250) -1.82% | max response (HEK293) 0.828% | outcome (HaCat [1]) | outcome (KB-3-1) | max response (NIH3T3) 4.6% | outcome (HACAT [2]) | Potency (C33A) | Potency (CAOV3) | outcome (CASKI) | Potency (Es-2) | Potency (HeLa) | Potency (Hek293T) | Potency (JEG-3) | Potency (OV90)

CC(=O)O[C@H]1[C@H](OC(=O)C(C)C)[C@]2(C)OC3(CC[C@]2(C)[C@H]2CCC[C@]4(CO4)[C@]12C)COC(=O)C3 (some centres undefined)
inactive: max response (CRL-7250) -5.19% | max response (HEK293) -0.769% | outcome (HaCat [1]) | max response (KB-3-1) 4.61% | max response (NIH3T3) -0.316% | outcome (HACAT [2]) inactive [at 17.4 µM] | Potency (C33A) | Potency (CAOV3) | outcome (CASKI) | Potency (Es-2) | Potency (HeLa) | Potency (Hek293T) | Potency (JEG-3) | Potency (OV90)

CC(C)CC(c1c(O)c(C=O)c(O)c(C=O)c1O)C1CCC(C)(O)C2CC(C(C)(C)O)CCC12C (centres undefined)
inactive: max response (CRL-7250) -4.35% | max response (HEK293) -7.48% | outcome (HaCat [1]) | outcome (KB-3-1) | max response (NIH3T3) 0.233% | outcome (HACAT [2]) inactive [at 17.4 µM] | Potency (C33A) | Potency (CAOV3) | outcome (CASKI) | Potency (Es-2) | Potency (HeLa) | Potency (Hek293T) | Potency (JEG-3) | Potency (OV90)

COc1c2ccoc2nc2c(OC)c(O[C@@H]3O[C@@H](C)[C@H](O)[C@@H](O[C@@H]4O[C@H](CO)[C@@H](O)[C@H](O)[C@H]4O)[C@H]3OC(C)=O)ccc12
inactive: max response (CRL-7250) 0.0337% | max response (HEK293) -0.274% | outcome (HaCat [1]) | max response (KB-3-1) 9.99% | max response (NIH3T3) -1.67% | outcome (HACAT [2]) inactive [at 17.4 µM] | Potency (C33A) | Potency (CAOV3) | outcome (CASKI) | Potency (Es-2) | Potency (HeLa) | Potency (Hek293T) | Potency (JEG-3) | Potency (OV90)

CCOC(=O)CNC(=O)[C@@H]1CCCN1C(=O)Cc1ccccc1 (PhAc-Pro-Gly-OEt)
inactive: max response (CRL-7250) -0.853% | max response (HEK293) 4.73% | outcome (HaCat [1]) | max response (KB-3-1) 5.86% | max response (NIH3T3) -14.5% | outcome (HACAT [2]) | Potency (C33A) | Potency (CAOV3) | outcome (CASKI) | Potency (Es-2) | Potency (HeLa) | Potency (Hek293T) | Potency (JEG-3) | Potency (OV90)

C=CCC/C=C/C#CCCCCCCCC[C@H]1C(=O)O[C@H](C)[C@@H]1O
inactive: max response (CRL-7250) 0.985% | max response (HEK293) -11.8% | outcome (HaCat [1]) | max response (KB-3-1) -1.24% | max response (NIH3T3) 0.0642% | outcome (HACAT [2]) | Potency (C33A) | Potency (CAOV3) | outcome (CASKI) | Potency (Es-2) | Potency (HeLa) | Potency (Hek293T) | Potency (JEG-3) | Potency (OV90)

C/C=C/C=C/[C@@H]1O[C@](O)([C@H](CC)C(=O)NC/C=C/C=C(\C)[C@@H](OC)[C@@H](C)[C@@H]2O[C@H](/C=C/C=C/C=C(\C)C(=O)c3c(O)ccn(C)c3=O)[C@H](O)[C@@H]2O)[C@H](O)[C@H](O)C1(C)C
inactive: max response (CRL-7250) -0.994% | max response (HEK293) -2.35% | outcome (HaCat [1]) | outcome (KB-3-1) | max response (NIH3T3) 2.66% | outcome (HACAT [2]) inactive [at 9.27 µM] | activity change, negative = cytotoxicity (C33A) 0.106% [at 11.6 µM] | activity change, negative = cytotoxicity (CAOV3) 11.3% [at 11.6 µM] | activity change, negative = cytotoxicity (CASKI) -1.78% [at 11.6 µM] | activity change, negative = cytotoxicity (Es-2) -3.84% [at 11.6 µM] | activity change, negative = cytotoxicity (HeLa) 12.5% [at 11.6 µM] | activity change, negative = cytotoxicity (Hek293T) -0.774% [at 11.6 µM] | activity change, negative = cytotoxicity (JEG-3) -3.88% [at 11.6 µM] | activity change, negative = cytotoxicity (OV90) -4.64% [at 11.6 µM]

COc1cc(OC)cc(-c2ccc3c(-c4ccc(F)cc4)[nH]nc3n2)c1
inactive: outcome (CRL-7250) | max response (HEK293) -28% | outcome (HaCat [1]) | outcome (KB-3-1) | max response (NIH3T3) 0.976% | outcome (HACAT [2]) | Potency (C33A) | Potency (CAOV3) | outcome (CASKI) | Potency (Es-2) | Potency (HeLa) | Potency (Hek293T) | Potency (JEG-3) | Potency (OV90)
